In PubChem BioAssay one finds inhibition data, which are given here for 15 compounds.

Unmarked numbers belong to inactive results. The source made the active and inactive calls. Cut-off read from the data, not from the text of the source, unless noted: active = inhibition above about 33%; inactive = the rest.

Assay [1] concerns the target Nuclear receptor coactivator 3 (Homo sapiens) (UniProt Q9Y6Q9). In words: NCOA3 GAL4-fusion reporter inhibition – cell-based, luminescence, quadruplicate, confirmation (AID 588792;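 active = mean inhibition over 43.08%, the solvent-only control mean plus 3 SD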;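 note: 0% = DMSO treated cells and 100% = gossypol at 36 µM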). Particulars: HEK293 GAL4-SRC3 luciferase reporter, at 3.6 µM, active compounds read high.
In assay [2] the test system is transactivating tegument protein VP16 (Human herpesvirus 1), Gal4-VP16 luciferase reporter. In words: repression of VP16-driven luciferase reporter – cell-based, luminescence, high throughput, counter-screen for SRC3 inhibitor project (AID 588794; in the data active = inhibition above about 30%). The following applies: mammalian cells, at 3.6 µM, active compounds read high. A general note: In a reporter assay the amount or activity of a reporter protein is the signal.

Assay [3] has as its target Nuclear receptor coactivator 1 (Homo sapiens) (UniProt Q15788). Put plainly: NCOA1 GAL4-fusion reporter inhibition – cell-based, luminescence, quadruplicate, confirmation (AID 588820;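 active = mean inhibition above 46.68%, the untreated control wells mean plus 3 SD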;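 note: 0% = DMSO wells and 100% = gossypol 36 µM treated wells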). The following applies: HEK293 GAL4-SRC1 luciferase reporter, at 3.6 µM, active compounds read high.
Assay [4] can be described thus: repression of VP16-driven luciferase reporter – cell-based, luminescence, high throughput, counter-screen for SRC1 inhibitor project (AID 588824; in the data active = inhibition above about 25%). Particulars: cell-based VP16 transactivation luciferase luminescence; at 3.6 µM; active compounds read high.
A short description of assay [5]: StAR promoter reporter inhibitors, counter-screen for LRH-1 inverse agonist project, cell-based, luminescence, high throughput (AID 651611; in the data active = inhibition above about 28%). The following applies: StAR promoter luciferase reporter counterscreen, at 3.6 µM, active compounds read high. In general terms: Counterscreens check selectivity or assay interference.
In assay [6] the target is Nuclear receptor subfamily 5 group A member 2 (Homo sapiens) (UniProt O00482). In words: NR5A2 activity suppression in reporter cells – cell-based, luminescence, confirmation (AID 651613; in the data active = inhibition above about 42%;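 note: HEK293T cells co-transfected with LRH-1 and StAR promoter luciferase reporter; 0% = vehicle wells and 100% = parental cells lacking receptor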). The following applies: cell-based LRH-1 luciferase reporter, inverse agonism; at 3.6 µM; active compounds read high.
Chain of Nuclear receptor subfamily 5 group A member 2 (Homo sapiens) (O00482 whole entry, looked up): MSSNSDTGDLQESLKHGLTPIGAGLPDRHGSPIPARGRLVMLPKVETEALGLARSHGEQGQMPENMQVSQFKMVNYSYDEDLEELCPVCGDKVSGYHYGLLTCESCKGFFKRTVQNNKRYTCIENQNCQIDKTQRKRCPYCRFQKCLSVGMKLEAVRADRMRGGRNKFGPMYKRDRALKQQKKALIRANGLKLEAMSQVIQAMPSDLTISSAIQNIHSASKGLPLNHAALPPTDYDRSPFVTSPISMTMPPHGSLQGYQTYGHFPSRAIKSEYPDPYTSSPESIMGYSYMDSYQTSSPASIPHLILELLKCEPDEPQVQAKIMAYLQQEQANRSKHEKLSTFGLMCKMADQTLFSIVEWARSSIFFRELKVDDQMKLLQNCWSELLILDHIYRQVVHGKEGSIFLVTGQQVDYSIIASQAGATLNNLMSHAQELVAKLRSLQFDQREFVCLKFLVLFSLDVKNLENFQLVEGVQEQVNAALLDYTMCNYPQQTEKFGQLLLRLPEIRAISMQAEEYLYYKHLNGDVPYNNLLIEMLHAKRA
The target of assay [7] is Steroidogenic factor 1 (Homo sapiens) (UniProt Q13285). Put plainly: inverse agonism at SF1 nuclear receptor – cell-based, luminescence, high throughput, counter-screen for LRH-1 inverse agonist project (AID 651614; in the data active = inhibition above about 44%;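 note: cells cotransfected with StAR promoter reporter and SF1 expression vector; 0% = vehicle on cells with receptor and 100% = vehicle on cells lacking receptor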). The following applies: cell-based SF1 luciferase reporter, at 3.6 µM, active compounds read high.
Chain of Steroidogenic factor 1 (Homo sapiens) (Q13285 whole entry, looked up, the tested form may be a part): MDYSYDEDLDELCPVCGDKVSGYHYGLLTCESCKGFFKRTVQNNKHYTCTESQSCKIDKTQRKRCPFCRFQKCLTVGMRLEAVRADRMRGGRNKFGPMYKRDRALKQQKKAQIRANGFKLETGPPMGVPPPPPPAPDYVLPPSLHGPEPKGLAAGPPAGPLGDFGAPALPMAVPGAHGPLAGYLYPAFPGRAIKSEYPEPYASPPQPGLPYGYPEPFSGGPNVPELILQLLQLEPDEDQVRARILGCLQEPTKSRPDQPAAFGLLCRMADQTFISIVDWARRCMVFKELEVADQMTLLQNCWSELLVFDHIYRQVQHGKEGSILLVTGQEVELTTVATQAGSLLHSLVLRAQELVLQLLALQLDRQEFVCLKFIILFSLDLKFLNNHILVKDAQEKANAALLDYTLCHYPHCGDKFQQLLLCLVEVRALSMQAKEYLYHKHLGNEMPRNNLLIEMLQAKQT
The nature of assay [8]: compounds suppressing VP16-driven luciferase signal – cell-based, luminescence, high throughput, counter-screen for LRH-1 inverse agonist project (AID 651615). Particulars: Gal4-VP16 luciferase reporter cells, at 3.6 µM, active compounds read high.
The subject of assay [9] is transactivating tegument protein VP16 (Human herpesvirus 1). In words: compounds suppressing VP16-driven luciferase signal – cell-based, luminescence, single concentration, counter-screen for SRC2 inhibitor project (AID 652007; in the data active = inhibition above about 36%). Particulars: cell-based VP16 transactivation luciferase reporter, at 8.9 µM, active compounds read high.
For assay [10], the target named is Nuclear receptor coactivator 2 (Homo sapiens) (UniProt Q15596). In words: inhibition of GAL4-SRC2 driven luciferase expression – cell-based, luminescence, HEK293, triplicate, confirmation (AID 652008;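 active = mean inhibition above 46.5%, the solvent-only control mean plus 3 SD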;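 note: 0% = DMSO-treated cells and 100% = Gossypol at 36 µM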). The following applies: HEK293 GAL4-SRC2 luciferase reporter, at 8.9 µM, active compounds read high.
Chain of Nuclear receptor coactivator 2 (Homo sapiens) (Q15596 whole entry, looked up, the tested form may be a part): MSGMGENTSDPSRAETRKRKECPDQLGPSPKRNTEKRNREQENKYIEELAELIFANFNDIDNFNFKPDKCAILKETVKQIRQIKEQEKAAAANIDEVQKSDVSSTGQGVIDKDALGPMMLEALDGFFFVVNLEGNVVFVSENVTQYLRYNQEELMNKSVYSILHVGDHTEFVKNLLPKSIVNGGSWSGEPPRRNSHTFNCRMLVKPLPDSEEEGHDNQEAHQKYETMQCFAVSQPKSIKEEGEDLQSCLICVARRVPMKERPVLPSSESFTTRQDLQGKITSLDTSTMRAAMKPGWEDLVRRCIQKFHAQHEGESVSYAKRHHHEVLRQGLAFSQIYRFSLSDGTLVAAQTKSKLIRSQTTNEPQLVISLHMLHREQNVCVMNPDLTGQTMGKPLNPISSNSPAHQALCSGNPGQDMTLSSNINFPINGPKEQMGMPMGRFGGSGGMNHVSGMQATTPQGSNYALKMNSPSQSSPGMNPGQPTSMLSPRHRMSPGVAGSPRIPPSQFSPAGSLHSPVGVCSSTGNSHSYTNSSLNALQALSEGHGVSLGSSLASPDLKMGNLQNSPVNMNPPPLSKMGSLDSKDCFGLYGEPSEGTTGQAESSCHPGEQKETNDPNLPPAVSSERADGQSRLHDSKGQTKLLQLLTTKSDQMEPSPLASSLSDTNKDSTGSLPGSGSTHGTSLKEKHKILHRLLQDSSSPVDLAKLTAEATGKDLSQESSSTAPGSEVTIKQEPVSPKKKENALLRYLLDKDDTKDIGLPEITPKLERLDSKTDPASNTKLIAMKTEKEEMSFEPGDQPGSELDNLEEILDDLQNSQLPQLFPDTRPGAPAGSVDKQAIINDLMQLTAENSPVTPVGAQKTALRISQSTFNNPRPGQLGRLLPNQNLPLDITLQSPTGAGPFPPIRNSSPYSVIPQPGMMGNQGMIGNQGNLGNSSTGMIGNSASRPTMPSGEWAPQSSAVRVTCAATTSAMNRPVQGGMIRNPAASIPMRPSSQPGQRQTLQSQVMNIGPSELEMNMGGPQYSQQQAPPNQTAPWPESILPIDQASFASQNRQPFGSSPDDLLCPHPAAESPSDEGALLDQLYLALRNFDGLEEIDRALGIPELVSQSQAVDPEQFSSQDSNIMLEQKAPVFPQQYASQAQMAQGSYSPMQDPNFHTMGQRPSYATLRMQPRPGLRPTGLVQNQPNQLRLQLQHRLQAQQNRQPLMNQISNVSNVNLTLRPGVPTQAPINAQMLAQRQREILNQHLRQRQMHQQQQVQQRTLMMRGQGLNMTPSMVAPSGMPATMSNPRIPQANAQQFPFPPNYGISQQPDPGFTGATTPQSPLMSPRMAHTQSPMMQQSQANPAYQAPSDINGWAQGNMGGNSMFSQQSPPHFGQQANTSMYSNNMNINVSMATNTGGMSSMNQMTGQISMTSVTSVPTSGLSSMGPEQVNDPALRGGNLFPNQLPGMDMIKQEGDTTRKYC

Chain of Nuclear receptor coactivator 3 (Homo sapiens) (Q9Y6Q9 whole entry, looked up, the tested form may be a part): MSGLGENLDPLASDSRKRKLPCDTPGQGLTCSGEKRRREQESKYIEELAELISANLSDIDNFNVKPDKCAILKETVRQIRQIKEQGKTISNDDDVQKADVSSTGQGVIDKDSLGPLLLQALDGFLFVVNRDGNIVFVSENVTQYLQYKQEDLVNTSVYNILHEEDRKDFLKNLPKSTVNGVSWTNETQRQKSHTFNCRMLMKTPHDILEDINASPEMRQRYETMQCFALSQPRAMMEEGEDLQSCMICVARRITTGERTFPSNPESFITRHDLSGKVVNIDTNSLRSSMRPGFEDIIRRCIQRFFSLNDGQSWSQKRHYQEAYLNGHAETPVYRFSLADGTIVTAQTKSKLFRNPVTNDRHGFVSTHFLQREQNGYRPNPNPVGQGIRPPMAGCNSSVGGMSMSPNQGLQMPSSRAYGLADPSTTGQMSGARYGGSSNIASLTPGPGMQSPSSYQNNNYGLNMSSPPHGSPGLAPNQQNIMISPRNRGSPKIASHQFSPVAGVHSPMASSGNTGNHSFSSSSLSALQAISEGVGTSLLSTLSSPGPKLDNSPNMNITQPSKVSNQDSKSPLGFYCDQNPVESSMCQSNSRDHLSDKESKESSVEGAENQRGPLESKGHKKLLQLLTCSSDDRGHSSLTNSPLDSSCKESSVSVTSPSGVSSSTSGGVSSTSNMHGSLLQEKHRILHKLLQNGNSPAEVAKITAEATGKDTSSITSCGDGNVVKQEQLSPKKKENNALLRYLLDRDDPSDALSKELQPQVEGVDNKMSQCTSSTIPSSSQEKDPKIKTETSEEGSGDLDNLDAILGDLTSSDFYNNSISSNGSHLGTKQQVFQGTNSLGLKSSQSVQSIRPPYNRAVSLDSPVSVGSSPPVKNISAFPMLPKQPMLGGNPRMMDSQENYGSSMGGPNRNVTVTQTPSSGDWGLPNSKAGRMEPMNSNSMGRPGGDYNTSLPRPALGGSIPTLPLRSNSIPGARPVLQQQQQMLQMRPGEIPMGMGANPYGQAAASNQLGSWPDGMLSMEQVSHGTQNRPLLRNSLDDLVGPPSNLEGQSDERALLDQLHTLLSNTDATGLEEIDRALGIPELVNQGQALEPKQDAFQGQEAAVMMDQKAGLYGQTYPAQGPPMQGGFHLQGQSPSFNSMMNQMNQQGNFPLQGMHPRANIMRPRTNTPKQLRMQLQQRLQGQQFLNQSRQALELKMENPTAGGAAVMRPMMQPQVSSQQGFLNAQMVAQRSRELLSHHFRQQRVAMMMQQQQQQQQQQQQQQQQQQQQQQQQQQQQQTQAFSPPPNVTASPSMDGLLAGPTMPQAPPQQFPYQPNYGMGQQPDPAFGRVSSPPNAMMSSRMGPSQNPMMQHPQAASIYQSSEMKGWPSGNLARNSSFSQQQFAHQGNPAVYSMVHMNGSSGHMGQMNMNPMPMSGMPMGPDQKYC

The inhibition is the relative decrease from the control value, in per cent. For `CCC1=C(CC2NCCc3ccccc32)CC2c3cc(OC)c(OC)cc3CCN2C1` (stereo not given), the inhibition in [1] is 90.6% (active); in [2], 84.9% (active); in assay [3] it was 63.7% (active); in [4], 85.7% (active); in assay [5], 87.4% (active); in assay [6], 98.3% (active). The inhibition is 88.3% (active) in assay [7], 93.9% (active) in assay [8], 47.1% (active) in assay [9] and 52.6% (active) in [10].
Consider `O=C(NC1CCCCC1)C(c1cccnc1)N(C(=O)CCl)c1ccccc1Cl` (stereo not given), for which the inhibition in assay [1] is 81.8% (active); in assay [2] it was 64% (active); in assay [3], 67.1% (active); in assay [4] it was 59.1% (active); in assay [5], 54.7% (active); in assay [6] it was 70.4% (active). In addition, the inhibition in [7] was 67.5% (active); in assay [8], 64.8% (active); in [9] it was 38.6% (active); in [10], 55.5% (active).
As for `O=C(CSc1nnc(-c2cccnc2)s1)Nc1ccnc2ccccc12`, the inhibition in assay [1] was 32.3%; in [2], 46.7% (active); in assay [3] it was -3.87%; in assay [4], 51.2% (active); in assay [5] it was 21%; in assay [6], 57% (active). For the same compound, the inhibition in [7] is 56.1% (active); in assay [8], 55.6% (active); in assay [9], 23.7%; in [10], 35%.
For the compound `O=C(NCc1cccnc1)/C(=C/c1ccc(-c2ccc(Cl)cc2)o1)S(=O)(=O)c1ccccc1`, the inhibition in [1] is 76.5% (active); in assay [2] it was 62.8% (active); in assay [3] it was 48.1% (active); in assay [4] it was 47% (active); in assay [5], 47.5% (active); in assay [6], 79.5% (active). Also, the inhibition was 78.1% (active) in assay [7], 77.2% (active) in [8], 70.2% (active) in assay [9] and 50.4% (active) in assay [10].
For `C/C(CC(C)(C)C1CCCCC1)=N\NC(N)=S`, the inhibition in [1] was 72.2% (active); in assay [2], 60.3% (active); in [3], 48.5% (active); in [4], 59% (active); in assay [5] it was 45.6% (active); in assay [6] it was 80.8% (active). The inhibition is 82.8% (active) in [7], 68.6% (active) in assay [8], 43.8% (active) in [9] and 38.4% in [10].
As for `CC1(C)N=C(N)N=C(N)N1c1ccc(CCCCc2ccccc2)cc1`, the inhibition in assay [1] was 31.1%; in [2], 68.2% (active); in [3], 60.1% (active); in assay [4], 66% (active); in assay [5], 63.7% (active); in [6] it was 89.9% (active). Also, the inhibition is 85.7% (active) in assay [7], 80.6% (active) in [8], 26.9% in [9] and 29.4% in assay [10].
For `CC(C)(C)C(=O)Nc1ccc(NC(=O)c2ccco2)nc1`, the inhibition in [1] was 69.9% (active); in [2], 64.1% (active); in [3] it was 39.4%; in assay [4], 39.8% (active); in assay [5], 56.1% (active); in assay [6], 15.6%. The inhibition in [7] is 59.4% (active); in assay [8], 36.7% (active); in assay [9] it was 72.7% (active); in [10], 92.8% (active).
As to `COCC(=O)OC1CCn2c1nc1c2C(=O)C(C)=C(NC(C)=O)C1=O` (stereo not given), the inhibition in assay [1] was 91.9% (active); in assay [2], 86.7% (active); in [3] it was 75.1% (active); in assay [4] it was 85.7% (active); in [5], 80.1% (active); in assay [6], 99.7% (active). Also, the inhibition in [7] is 86.6% (active); in assay [8], 90.8% (active); in assay [9], 57.3% (active); in assay [10] it was 73.5% (active).
For `COc1cc(C(=O)/C=C/c2cccnc2)c([N+](=O)[O-])cc1OC`, the inhibition in assay [1] is 33.2%; in [2] it was 45.3% (active); in assay [3] it was 29.4%; in [4], 48.8% (active); in assay [5], 59.3% (active); in assay [6], 59.1% (active). In addition, the inhibition was 56.7% (active) in assay [7], 68.5% (active) in [8], 18.2% in [9] and 45.8% in assay [10].
Consider `C=C1C(=O)OC2CC1C(OC(C)=O)CC(C)=CCCC(C)=CCCC2(C)O` (stereo not given), for which the inhibition in assay [1] is 0.28%; in assay [2] it was 39.9% (active); in assay [3], 23.6%; in [4], 34.9% (active); in assay [5] it was 39.1% (active); in [6], 25.2%. Moreover, the inhibition in [7] was 25%; in assay [8], 56% (active); in assay [9], 26.4%; in [10], 38.7%.
For the compound `Cc1nn(-c2nc3ccccc3[nH]2)c(=O)c2ccccc12`, the inhibition in assay [1] was 72.3% (active); in assay [2] it was 65% (active); in assay [3], 47.4% (active); in assay [4] it was 68.3% (active); in assay [5] it was 69.2% (active); in [6], 63.9% (active). Further, the inhibition in assay [7] was 78.8% (active); in assay [8], 59.3% (active); in assay [9], 82.9% (active); in [10], 89.3% (active).
In the case of `CN=c1scc(-c2ccccc2F)n1/N=C/c1ccc[nH]1`, the inhibition in [1] is 89% (active); in assay [2], 86.5% (active); in [3], 71.6% (active); in assay [4] it was 75.6% (active); in assay [5] it was 87.2% (active); in [6] it was 70.1% (active). Further, the inhibition in assay [7] is 85.6% (active); in [8] it was 78.1% (active); in assay [9] it was 87.7% (active); in [10] it was 96.1% (active).
Turning to `CCCc1ccc(-c2ccc(/C=C/C(=O)O)cc2)nc1`, the inhibition in assay [1] is 76% (active); in assay [2], 71.9% (active); in assay [3] it was 70.6% (active); in assay [4], 67.7% (active); in [5] it was 77.9% (active); in [6], 85.6% (active). In addition, the inhibition is 76.9% (active) in [7], 68.6% (active) in [8], 85.7% (active) in [9] and 94.6% (active) in assay [10].
With `COc1ccc2cc3c(N)nn(C(=O)Cc4c[nH]c5ccccc45)c3nc2c1`, the inhibition in [1] was 82.3% (active); in [2], 66.2% (active); in assay [3], 69% (active); in assay [4], 63.9% (active); in assay [5] it was 51.1% (active); in assay [6], 64.7% (active). Also, the inhibition in assay [7] is 55.5% (active); in [8], 83.3% (active); in [9], 31.8%; in assay [10] it was 73.2% (active).
Consider `COC(=O)c1cn(NC(=O)c2cc([N+](=O)[O-])ccc2F)c(=O)c2ccccc12`, for which the inhibition in assay [1] is 83.8% (active); in [2], 83.6% (active); in [3], 51.1% (active); in [4], 81% (active); in assay [5], 89% (active); in assay [6], 102% (active). Besides, the inhibition is 92.9% (active) in assay [7], 84.3% (active) in assay [8], 27.7% in [9] and 64.7% (active) in assay [10].
